Assay results as given in PubChem BioAssay (EPA / NIEHS).
The source made the active and inactive calls. The calls were made as follows: active = hit-call score of the fitted dose curve at least 0.9, where 1 is the maximum; inactive = score below 0.9.

What was measured:
[1] = read-out: Interleukin-8 (IL8), CXCL8 (gene 3576); assay: BSK_CASM3C_IL8: BioMAP Diversity Plus: CASM3C Assay for Interleukin-8 (IL8) Biomarker Activity (AID 2283042); conditions: primary human coronary artery smooth muscle cells; actives raise or lower the signal;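 also: IL-8 protein level quantified by ELISA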
[2] = read-out: Human Leukocyte Antigen - DR isotype (HLADR), HLA-DRA (gene 3122); assay: BSK_CASM3C_HLADR: BioMAP Diversity Plus: CASM3C Assay for Human Leukocyte Antigen - DR isotype (HLADR) Biomarker Activity (AID 2283043); conditions: primary human coronary artery smooth muscle cells; actives raise or lower the signal;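 also: cell-surface HLA-DR protein level quantified by ELISA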
[3] = read-out: Macrophage colony-stimulating factor (MCSF), CSF1 (gene 1435); assay: BSK_CASM3C_MCSF: BioMAP Diversity Plus: CASM3C Assay for Macrophage colony-stimulating factor (MCSF) Biomarker Activity (AID 2283044); conditions: primary human coronary artery smooth muscle cells; actives raise or lower the signal;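 also: M-CSF protein amount quantified by ELISA after 24 h exposure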
[4] = read-out: Low-density lipoprotein receptor (LDLR), LDLR (gene 3949); assay: BSK_CASM3C_LDLR: BioMAP Diversity Plus: CASM3C Assay for Low-density lipoprotein receptor (LDLR) Biomarker Activity (AID 2283045); conditions: primary human coronary artery smooth muscle cells; actives raise or lower the signal;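 also: LDLR protein level on the cell surface quantified by ELISA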
[5] = read-out: Monocyte Chemoattractant Protein-1 (MCP1), CCL2 (gene 6347); assay: BSK_CASM3C_MCP1: BioMAP Diversity Plus: CASM3C Assay for Monocyte Chemoattractant Protein-1 (MCP1) Biomarker Activity (AID 2283046); conditions: primary human coronary artery smooth muscle cells; actives raise or lower the signal;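 also: MCP-1 level quantified by ELISA 24 h after dosing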
[6] = BSK_CASM3C_Proliferation: Cell Proliferation Assessment in the BioMAP Diversity Plus: CASM3C Assay (AID 2283047); conditions: primary human coronary artery smooth muscle cells;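 also: sulforhodamine B total protein stain as relative cell number at 560 nm; sub-confluent cells exposed 48 h before staining; fitted both ways against DMSO so gain or loss of cell number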
[7] = read-out: Monokine induced gamma interferon (MIG), CXCL9 (gene 4283); assay: BSK_CASM3C_MIG: BioMAP Diversity Plus: CASM3C Assay for Monokine induced gamma interferon (MIG) Biomarker Activity (AID 2283048); conditions: primary human coronary artery smooth muscle cells; actives raise or lower the signal;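 also: MIG protein level measured by ELISA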
[8] = read-out: serum amyloid A (SAA), SAA1 (gene 6288); assay: BSK_CASM3C_SAA: BioMAP Diversity Plus: CASM3C Assay for serum amyloid A (SAA) Biomarker Activity (AID 2283049); conditions: primary human coronary artery smooth muscle cells; actives raise or lower the signal;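 also: SAA protein level quantified by ELISA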
[9] = BSK_CASM3C_SRB: Viability Assessment in the BioMAP Diversity Plus: CASM3C Assay (AID 2283050); conditions: primary human coronary artery smooth muscle cells;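 also: total protein by SRB staining as cytotoxicity measure in parallel cultures; cells exposed to compound for 24 h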
[10] = read-out: Thrombomodulin, THBD (gene 7056); assay: BSK_CASM3C_Thrombomodulin: BioMAP Diversity Plus: CASM3C Assay for Thrombomodulin Biomarker Activity (AID 2283051); conditions: primary human coronary artery smooth muscle cells; actives raise or lower the signal;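 also: thrombomodulin protein level measured by ELISA 24 h after dosing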
[11] = read-out: Tissue Factor, F3 (gene 2152); assay: BSK_CASM3C_TissueFactor: BioMAP Diversity Plus: CASM3C Assay for Tissue Factor Biomarker Activity (AID 2283052); conditions: primary human coronary artery smooth muscle cells; actives raise or lower the signal;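 also: cell surface tissue factor protein level read by ELISA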
[12] = read-out: Interferon-gamma inducible Protein 10 (IP10), CXCL10 (gene 3627); assay: BSK_hDFCGF_IP10: BioMAP Diversity Plus: hDFCGF Assay for Interferon-gamma inducible Protein 10 (IP10) Biomarker Activity (AID 2283053); conditions: primary human foreskin fibroblasts; actives raise or lower the signal
Summary of the method: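 Primary foreskin fibroblasts, human; 24 h compound exposure; IP-10 by ELISA; bidirectional fit vs DMSO.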

[13] = read-out: Urokinase-type plasminogen activator receptor (uPAR), PLAUR (gene 5329); assay: BSK_CASM3C_uPAR: BioMAP Diversity Plus: CASM3C Assay for Urokinase-type plasminogen activator receptor (uPAR) Biomarker Activity (AID 2283054); conditions: primary human coronary artery smooth muscle cells; actives raise or lower the signal;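 also: cell-surface uPAR protein level quantified by ELISA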
[14] = read-out: Vascular cell adhesion molecule 1 (VCAM1), VCAM1 (gene 7412); assay: BSK_CASM3C_VCAM1: BioMAP Diversity Plus: CASM3C Assay for Vascular cell adhesion molecule 1 (VCAM1) Biomarker Activity (AID 2283055); conditions: primary human coronary artery smooth muscle cells; actives raise or lower the signal;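 also: VCAM-1 protein level quantified by ELISA on the cells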
[15] = read-out: Collagen III, COL3A1 (gene 1281); assay: BSK_hDFCGF_CollagenIII: BioMAP Diversity Plus: hDFCGF Assay for Collagen III Biomarker Activity (AID 2283056); conditions: primary human foreskin fibroblasts; actives raise or lower the signal
Summary of the method: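 Cells: human foreskin fibroblasts, primary. Dosing followed by 24 h incubation, then ELISA for collagen III. Both increases and decreases scored relative to DMSO.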

[16] = read-out: Epidermal growth factor receptor (EGFR), EGFR (gene 1956); assay: BSK_hDFCGF_EGFR: BioMAP Diversity Plus: hDFCGF Assay for Epidermal growth factor receptor (EGFR) Biomarker Activity (AID 2283057); conditions: primary human foreskin fibroblasts; actives raise or lower the signal
Summary of the method: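 hDFCGF system, primary human foreskin fibroblasts; compound 24 h; EGFR measured by ELISA; DMSO = negative control/baseline; bidirectional fitting.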

[17] = read-out: Interleukin-8 (IL8), CXCL8 (gene 3576); assay: BSK_hDFCGF_IL8: BioMAP Diversity Plus: hDFCGF Assay for Interleukin-8 (IL8) Biomarker Activity (AID 2283058); conditions: primary human foreskin fibroblasts; actives raise or lower the signal
Summary of the method: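 IL-8 levels from compound-treated primary human fibroblasts were read by ELISA at 24 h, with DMSO serving as baseline for bidirectional fitting.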

[18] = read-out: Macrophage colony-stimulating factor (MCSF), CSF1 (gene 1435); assay: BSK_hDFCGF_MCSF: BioMAP Diversity Plus: hDFCGF Assay for Macrophage colony-stimulating factor (MCSF) Biomarker Activity (AID 2283060); conditions: primary human foreskin fibroblasts; actives raise or lower the signal
Summary of the method: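 M-CSF levels, determined by ELISA, are taken at 24 h after dosing human skin fibroblasts. Responses in either direction are fitted with DMSO serving as the baseline.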

Measured: AC50

C=COC(=O)C(C)(C)CCCCCC
active: [2] 35.9 µM | [3] 32 µM | [5] 20 µM | [6] 37.8 µM | [7] 32.6 µM | [9] 31.9 µM | [11] 20 µM | [12] 35 µM | [13] 20 µM | [14] 33.2 µM | [15] 31.2 µM | [17] 31 µM | [18] 35 µM
inactive: [1] | [4] | [8] | [10] | [16]

O=C(CCCN1CCC(O)(c2ccc(Cl)cc2)CC1)c1ccc(F)cc1
active: [4] 9.2 µM | [6] 20 µM
inactive: all other assays above

CCCCCCCCCCCCOS(=O)(=O)O
active: [12] 26.3 µM | [16] 20 µM | [18] 30.9 µM
not listed: [5] | [8]
inactive: all other assays above

CCCCC=O
inactive: all assays above

CCCCc1oc2ccccc2c1C(=O)c1cc(I)c(OCCN(CC)CC)c(I)c1
active: [1] 23.9 µM | [2] 5.94 µM | [3] 22 µM | [4] 27.2 µM | [5] 25.1 µM | [6] 8.1 µM | [7] 24 µM | [8] 12.4 µM | [9] 18.9 µM | [10] 27.9 µM | [11] 24 µM | [12] 8.78 µM | [13] 13.7 µM | [14] 25.3 µM | [15] 7.23 µM | [17] 10.3 µM | [18] 6.99 µM
inactive: [16]

NC(=NCCCCCCN=C(N)/N=C(\N)Nc1ccc(Cl)cc1)/N=C(\N)Nc1ccc(Cl)cc1
active: [1] 9.32 µM | [2] 6.06 µM | [3] 7.55 µM | [4] 5.55 µM | [6] 4.91 µM | [7] 13.2 µM | [8] 5.67 µM | [9] 4.9 µM | [10] 4.64 µM | [11] 2.1 µM | [12] 8.17 µM | [13] 4.86 µM | [14] 9.65 µM | [15] 1.18 µM | [18] 4.84 µM
inactive: [17]

C=CC(=O)OCCC(F)(F)C(F)(F)C(F)(F)C(F)(F)C(F)(F)C(F)(F)C(F)(F)C(F)(F)F
inactive: all assays above

OCCN1CN(CCO)CN(CCO)C1
active: [3] 5 µM | [4] 0.17 µM | [9] 20 µM | [12] 20 µM | [14] 32.8 µM | [18] 20 µM
inactive: all other assays above
